Data taken from PubChem BioAssay.

Assay: growth effects on S. cerevisiae YJM789 – YJM789 clinical isolate, OD600, 24 h, basal, primary screen (AID 1089);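 note: growth of clinical yeast isolate S. cerevisiae YJM 789 seeded 1000 cells per well; test concentration not given here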
Conditions: higher = more signal, called active from +8 up or from −8 down

z-score, inactive:
COCC(=C=CC[C@H](O)c1ccc(OCCO)cc1)CCO 0.028, CCOC(=O)C[C@H]1[C@H](OC(=O)Cc2ccc3c(c2)OCO3)[C@@H](NC(=O)c2ccc3ccccc3n2)c2cc(OCCCO)ccc2N1C(=O)c1ccccc1 0.131, COc1ccc([Si](C)(C)[C@@H]2[C@@H](CC(=O)N3CCC[C@H]3CO)O[C@]3(C(=O)N(Cc4cccc(N5C(=O)COc6ccccc65)c4)c4ccccc43)[C@H]2C)cc1 -2.24, COc1ccc(CCNC(=O)[C@@H]2c3ccccc3C(=O)N(C3CCCCC3)[C@H]2c2ccc(CO)cc2)cc1 -0.395, NCCCCCNC(=O)[C@@H]1C[C@@H]2C(=O)N[C@@H](CCCCN)C(=O)N2[C@@H]1c1ccc(O)cc1 1.83, NC(=O)[C@H]1[C@@H]2C(=O)O[C@@H](c3ccccc3)[C@@H](c3ccccc3)N2[C@@H](c2ccc(OCCO)cc2)[C@]12C(=O)Nc1ccc(C#CCCO)cc12 1.62, CCCCC(O)C1C=CC2C(=O)N(C)C(=O)C2N1N(c1ccccc1)c1ccccc1 (stereo not given) -0.0289, CCCC[C@@H](O)C1=C(COC)C[C@H]2C(=O)N(C)C(=O)[C@H]2[C@H]1CO -2.33, C=C(COC)/C(=C/C[C@H](OC(=O)c1ccncc1)c1ccccc1OCCO)c1cc(C(=O)OC)ccc1OC -0.819, COC(=O)C1(CC(C)C)C=C2C(=C(c3ccccc3)C(=O)C2C)CN1 (stereo not given) -0.201, CCOc1cc(C(O)C2C=CC3C(=O)NC(=O)C3N2Nc2ccc(Cl)cc2Cl)ccc1O (stereo not given) -1.36, Cc1ccc(S[C@]2(C(=O)NC(C)C)CC(=O)N(Cc3cc(C(F)(F)F)cc(C(F)(F)F)c3)[C@@H]2c2ccc(CO)cc2)cc1 -0.637, CCCCCCCCCC(O)C1C=CC2C(=O)N(c3ccccc3)C(=O)C2N1Nc1cc(OC)c(OC)c(OC)c1 (stereo not given) 1.13, COc1cc(C(O)C2C=CC3C(=O)N(C)C(=O)C3N2Nc2ccccc2)cc(OC)c1OC (stereo not given) 0.0446, CCOC(=O)C1=C[C@@H](C(C)C)N(S(=O)(=O)c2ccc(C)cc2)[C@H]1c1ccc(C(F)(F)F)cc1 1.43, CC(C)C(CO)N1C(=O)[C@@H]2C3C(=O)OCCC/C=C\[C@H]3OC23C=CCN(c2ccc4ccccc4c2)C(=O)[C@@H]13 (stereo not given in full) -0.25, CCCCN1CC=CC23O[C@@H]4/C=C\CCCOC(=O)C4[C@H]2C(=O)N(CCO)[C@@H]3C1=O (stereo not given in full) 0.812, CC(C)C(CO)N1C(=O)[C@@H]2C3C(=O)OCCC/C=C\[C@H]3OC23C=CCN(Cn2nnc4ccccc42)C(=O)[C@@H]13 (stereo not given in full) 0.0005, C=CC[C@@]1(C(=O)NCCCOC)N=C(c2ccc(OCCCO)cc2)O[C@@H]1c1ccccc1N=[N+]=[N-] 0.339, C=CCNC(=O)[C@@H]1[C@H]2C(=O)O[C@H](c3ccccc3)[C@H](c3ccccc3)N2[C@H](c2ccccc2OCCO)[C@@]12C(=O)N(C(=O)OCCOC)c1ccc(C#CC3(O)CCCCCC3)cc12 0.0171, COCCOC(=O)N1C(=O)[C@@]2(c3cc(C#CCC(C(=O)OC)C(=O)OC)ccc31)[C@H](c1ccc(OCCO)cc1)N1[C@H](c3ccccc3)[C@H](c3ccccc3)OC(=O)[C@H]1[C@@H]2C(=O)N1CCc2cc(OC)c(OC)cc2C1 2.13, C=CCN1C(=O)[C@]2(CCC(=O)OC(C)(C)C)N=C(c3ccc(OCCCO)cc3)O[C@@H]2c2ccccc21 -2.22, C#CCN(Cc1ccccc1Br)[C@H](/C=C/c1ccccc1)[C@@H](O)Cc1ccccc1 0.737, O=C1N(CCS(=O)(=O)c2ccccc2)c2ccccc2[C@H]2OC(c3ccc(OCCCO)cc3)=N[C@@]12Cc1ccccc1 0.28, COCCOC(=O)N1C(=O)[C@@]2(c3cc(C#CC4(O)CCCCCC4)ccc31)[C@H](c1ccc(O)cc1)N1[C@H](c3ccccc3)[C@H](c3ccccc3)OC(=O)[C@H]1[C@@H]2C(=O)N1CCN(c2ncccn2)CC1 0.12, CO[C@H]1O[C@H](CO)[C@@H](OC(=O)Nc2ccccc2)[C@H](OC(=O)c2cc3ccccc3[nH]2)[C@H]1OC(=O)c1cc2ccccc2[nH]1 -1.63, O=C1O[C@@H](c2ccccc2)[C@@H](c2ccccc2)N2[C@@H](c3ccc(OCCO)cc3)[C@]3(C(=O)Nc4ccc(C#CC5=CCCCC5)cc43)[C@@H](C(=O)NC[C@H](O)c3ccccc3)[C@H]12 1.99, CC1CC/C=C\[C@H]2OC34C=CCN(c5ccc6ccccc6c5)C(=O)[C@H]3N(CCCO)C(=O)[C@@H]4C2C(=O)O1 (stereo not given in full) 0.116, CC(C)C(O)C1C=CC2C(=O)N(c3ccccc3)C(=O)C2N1Nc1ccccc1 (stereo not given) 0.0864, CC(C)C(CO)N1C(=O)[C@@H]2[C@H]3C(=O)OCC=C[C@H]3OC23C=CCN(c2ccc(Cl)cc2)C(=O)[C@@H]13 (stereo not given in full) 0.964, CCOC(=O)C[C@H]1[C@H](OC(=O)Cc2ccc3c(c2)OCO3)[C@@H](NC(=O)c2ccc3ccccc3n2)c2cc(OCCCO)ccc2N1C(=O)c1ccc2ccccc2n1 -2.47, CCCC=C(CCC)[C@@H](NC(=O)C(C)(C)C)c1ccc(C(=O)OC)cc1 0.647, COC(=O)[C@@]1(Cc2ccccc2)[C@H]2c3cc(C(=O)N4CCCC4)n(CCc4ccccn4)c3C[C@H]2CN1C(=O)c1ccccc1 -0.789, CC(C)c1ccc(NN2C(C(O)c3ccc(C#N)cc3)C=CC3C(=O)N(c4ccccc4)C(=O)C32)cc1 (stereo not given) 0.902, COc1ccc([Si](C)(C)[C@H]2[C@H](CC(=O)N3Cc4ccccc4C[C@H]3CO)O[C@@]3(C(=O)N(Cc4ccc(N5CCOC5=O)cc4)c4ccccc43)[C@@H]2C)cc1 -1.31
